Results filed as inconclusive are left out. The source made the active and inactive calls. How the source made its calls, unless noted: active means hit-call score of the fitted dose curve at least 0.9, where 1 is the maximum; inconclusive means response in the unintended direction; inactive means score below 0.9. Where a SMILES comes first, the peptide text is derived from it. [ ]: non-standard residue; d: D form. The star is where a group is joined. Sta = CC(C)C[C@H](N)[C@@H](O)CC(=O)O; Isovaleryl = CC(C)CC(=O)*
Assays:
[1] = target: Cellular tumor antigen p53 (Homo sapiens) (UniProt P04637); assay: TOX21_p53_BLA_p2_ratio: Tox21 HCT-116 p53 Agonism Beta-lactamase Assay, Ratio, Phase 2 (AID 2283592)
Sequence of Cellular tumor antigen p53 (Homo sapiens) (P04637 whole entry, looked up): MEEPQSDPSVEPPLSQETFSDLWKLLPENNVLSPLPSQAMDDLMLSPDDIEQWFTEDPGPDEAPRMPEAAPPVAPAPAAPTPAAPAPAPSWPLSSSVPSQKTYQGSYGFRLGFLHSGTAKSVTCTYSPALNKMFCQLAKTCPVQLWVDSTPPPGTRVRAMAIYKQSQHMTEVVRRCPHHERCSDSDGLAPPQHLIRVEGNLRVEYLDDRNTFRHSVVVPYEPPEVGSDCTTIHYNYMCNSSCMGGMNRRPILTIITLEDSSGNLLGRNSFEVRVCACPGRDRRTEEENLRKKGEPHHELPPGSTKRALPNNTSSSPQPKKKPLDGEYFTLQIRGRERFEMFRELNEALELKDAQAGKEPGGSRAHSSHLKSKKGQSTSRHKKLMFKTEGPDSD
Summary of the method: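 HCT-116 cells with p53-responsive beta-lactamase reporter, 4000 cells/well, preincubated 5 h, then compound in DMSO (217-fold dilution) for 16 h at 37C. CCF4-AM substrate 2 h at room temperature; 460/530 nm emission ratio fitted upward versus DMSO.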

[2] = target: Cellular tumor antigen p53 (Homo sapiens) (UniProt P04637); assay: TOX21_p53_BLA_p5_ratio: Tox21 HCT-116 p53 Agonism Beta-lactamase Assay, Ratio, Phase 5 (AID 2283599)
Summary of the method: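 HCT-116 cells carrying a p53-inducible beta-lactamase reporter were seeded at 4000 cells/well and dosed after 5 h with compound in DMSO (217-fold dilution). After 16 h at 37C, CCF4-AM substrate was added for 2 h, and the 460/530 nm emission ratio was scored as gain-of-signal versus DMSO.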

[3] = target: Cellular tumor antigen p53 (Homo sapiens) (UniProt P04637); assay: TOX21_p53_BLA_p4_ratio: Tox21 HCT-116 p53 Agonism Beta-lactamase Assay, Ratio, Phase 4 (AID 2283601)
Summary of the method: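 HCT116 cells carrying an inducible beta-lactamase reporter were plated at 4000 cells/well, rested 5 h, then exposed to compounds in DMSO (217-fold dilution) for 16 h at 37C. CCF4-AM substrate was loaded 2 h at room temperature; 460/530 nm emission ratio scored gain-of-signal versus DMSO.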

[4] = TOX21_p53_BLA_p5_viability: Viability Assessment in the Tox21 HCT-116 p53 Agonism Beta-lactamase Assay, Phase 5 (AID 2283600)
Summary of the method: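 HCT-116 p53 beta-lactamase reporter cells, 4000/well, were exposed to compound (pin transfer, 217-fold dilution) for 16 hours at 37C. Cellular ATP was read by CellTiter-Glo luminescence after 30 min at room temperature.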

[5] = system: Brachyury (BRA) Protein Expression, Deisenroth Lab, TBXT (gene 6862); assay: CCTE_Deisenroth_DEVTOX-GLR_legacy_Bra: (Legacy) CCTE's DevTox GLR-Endo Assay Evaluation of Brachyury (BRA) Protein Expression, Deisenroth Lab (AID 2284329; active means hit-call score of the fitted dose curve at least 0.9, where 1 is the maximum; inactive means score below 0.9)
Summary of the method: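 RUES2-GLR human pluripotent cells differentiated 48 h with two 24-h-interval chemical exposures (1 nM - 200 uM, 10 points); fixed, nuclear-stained, imaged. Bra+ cell percentage (intensity 5x BMAD above pluripotent control median) fitted relative to 0.2% DMSO.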

[6] = CCTE_Deisenroth_DEVTOX-GLR_legacy_CellCount: (Legacy) Viability Assessment in CCTE's DevTox GLR-Endo Assay, Deisenroth Lab (AID 2284331; active means hit-call score of the fitted dose curve at least 0.9, where 1 is the maximum; inactive means score below 0.9); conditions: actives raise or lower the signal
Summary of the method: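 Nuclei count by fluorescence high-content imaging (5 fields/well) after 48 h differentiation of RUES2-GLR cells. Two exposures, 24 h apart; 1 nM - 200 uM series; n=4. Bidirectional fit vs DMSO.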

[7] = system: SRY-box transcription factor 17 (SOX17) Protein Expression, Deisenroth Lab, SOX17 (gene 64321); assay: CCTE_Deisenroth_DEVTOX-GLR_legacy_Sox17: (Legacy) CCTE's DevTox GLR-Endo Assay Evaluation of SRY-box transcription factor 17 (SOX17) Protein Expression, Deisenroth Lab (AID 2284341; active means hit-call score of the fitted dose curve at least 0.9, where 1 is the maximum; inactive means score below 0.9); conditions: actives raise or lower the signal
Summary of the method: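 RUES2-GLR human pluripotent cells, seeded 24 h, then differentiated 48 h in defined media with two chemical exposures 24 h apart (1 nM - 200 uM, 10 points). Sox17+ fraction from high-content fluorescence imaging; bidirectional fit versus 0.2% DMSO.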

[8] = system: SRY-box transcription factor 2 (SOX2) Protein Expression, Deisenroth Lab, SOX2 (gene 6657); assay: CCTE_Deisenroth_DEVTOX-GLR_legacy_Sox2: (Legacy) CCTE's DevTox GLR-Endo Assay Evaluation of SRY-box transcription factor 2 (SOX2) Protein Expression, Deisenroth Lab (AID 2284346; active means hit-call score of the fitted dose curve at least 0.9, where 1 is the maximum; inactive means score below 0.9)
Summary of the method: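 RUES2-GLR human pluripotent cells seeded 24 h, then differentiated 48 h in defined media with two chemical doses 24 h apart (10-point, 1 nM–200 uM). Fixed, nuclear-stained, imaged; % Sox2+ cells (>5x BMAD over endoderm control median), DMSO-subtracted, fitted upward.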

[9] = system: SRY-box transcription factor 17 (SOX17) Protein Expression, Deisenroth Lab, SOX17 (gene 64321); assay: CCTE_Deisenroth_DEVTOX-GLR_Endo_SOX17: CCTE's DevTox GLR-Endo Assay Evaluation of SRY-box transcription factor 17 (SOX17) Protein Expression, Deisenroth Lab (AID 2284413; active means hit-call score of the fitted dose curve at least 0.9, where 1 is the maximum; inactive means score below 0.9)
Summary of the method: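 Endpoint: % change in SOX17+ fraction (SOX17+ cells / cell count) vs 0.2% DMSO solvent control. RUES2-GLR reporter cells, 48 h endoderm differentiation, two doses at 24 h intervals, high-content fluorescence imaging, 5 fields/well.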

[10] = system: Brachyury (BRA) Protein Expression, TBXT (gene 6862); assay: CCTE_Deisenroth_DEVTOX-GLR_Endo_BRA: CCTE's DevTox GLR-Endo Assay Evaluation of Brachyury (BRA) Protein Expression, Deisenroth Lab (AID 2284417; active means hit-call score of the fitted dose curve at least 0.9, where 1 is the maximum; inactive means score below 0.9)
Summary of the method: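 RUES2-GLR human pluripotent cells, seeded 24 h, then differentiated 48 h in defined media with two chemical exposures 24 h apart (10-point series, 1 nM - 200 uM). Fixed, nuclear-stained, imaged; endpoint is percent BRA+ cells minus 0.2% DMSO control.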

[11] = CCTE_Deisenroth_DEVTOX-GLR_Endo_CellCount: Viability Assessment in CCTE's DevTox GLR-Endo Assay, Deisenroth Lab (AID 2284420; active means hit-call score of the fitted dose curve at least 0.9, where 1 is the maximum; inactive means score below 0.9)
Summary of the method: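 RUES2-GLR pluripotent cells seeded 24 h, then differentiated 48 h in defined media with two chemical exposures 24 h apart. Nuclei counted by high-content imaging; 10-point 1 nM–200 uM series; percent change versus 0.2% DMSO.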

[12] = system: SRY-box transcription factor 17 (SOX17) Protein Expression, Deisenroth Lab, SOX17 (gene 64321); assay: CCTE_Deisenroth_DEVTOX-GLR_Pluri_SOX17: CCTE's DevTox GLR-Pluri Assay Evaluation of SRY-box transcription factor 17 (SOX17) Protein Expression, Deisenroth Lab (AID 2284427)
Summary of the method: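 RUES2-GLR pluripotent cells were induced toward endoderm over 48 h and received two compound doses 24 h apart, in a 10-point series from 1 nM to 200 uM. The percentage of SOX17+ cells among total cells was measured by high-content imaging and reported minus the 0.2% DMSO control.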

[13] = system: SRY-box transcription factor 2 (SOX2) Protein Expression, Deisenroth Lab, SOX2 (gene 6657); assay: CCTE_Deisenroth_DEVTOX-GLR_Pluri_SOX2: CCTE's DevTox GLR-Pluri Assay Evaluation of SRY-box transcription factor 2 (SOX2) Protein Expression, Deisenroth Lab (AID 2284428; active means hit-call score of the fitted dose curve at least 0.9, where 1 is the maximum; inactive means score below 0.9)
Summary of the method: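 RUES2-GLR human pluripotent cells, two exposures 24 h apart over 48 h differentiation; 10-point series 1 nM - 200 uM. High-content imaging gives SOX2+ cells divided by cell count, reported as percent change versus 0.2% DMSO.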

[14] = system: Brachyury (BRA) Protein Expression, Deisenroth Lab, TBXT (gene 6862); assay: CCTE_Deisenroth_DEVTOX-GLR_Pluri_BRA: CCTE's DevTox GLR-Pluri Assay Evaluation of Brachyury (BRA) Protein Expression, Deisenroth Lab (AID 2284429)
Summary of the method: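 Human pluripotent RUES2-GLR cells, seeded 24 h, were differentiated 48 h in defined media with two chemical doses at 24-h intervals (10-point, 1 nM - 200 uM). Readout: percent BRA+ cells by fluorescent reporter imaging, minus 0.2% DMSO control.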

[15] = CCTE_Deisenroth_DEVTOX-GLR_Pluri_CellCount: Viability Assessment in CCTE's DevTox GLR-Pluri Assay Evaluation of Total Cell Counts, Deisenroth Lab (AID 2284430; active means hit-call score of the fitted dose curve at least 0.9, where 1 is the maximum; inactive means score below 0.9)
Summary of the method: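 RUES2-GLR human pluripotent cells, seeded 24 h, then differentiated 48 h with two chemical exposures 24 h apart; 10-point series 1 nM - 200 uM. Fixed, nuclear-stained, imaged (5 fields/well); nuclei count as % change vs 0.2% DMSO.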

Measured: AC50

Brc1cc2ccccc2c2ccccc12
inactive: [1] | [2] | [3]

O=C(CS(=O)Cc1ccco1)NC/C=C\COc1cc(CN2CCCCC2)ccn1 (stereo unspecified)
inactive: [1] | [2] | [3]

CC(C)S
inactive: [1] | [2] | [4] | [3]

CCCCCCCCCCCCCCC1CO1 (stereo unspecified)
inactive: [1] | [2] | [3]

Cc1ccco1
inactive: [1] | [2] | [3]

C=CC(C)(O)CC/C=C(/C)CCC=C(C)C (stereo unspecified)
inactive: [1] | [4]

CN1C(=O)c2ccc([N+](=O)[O-])cc2C1=O
inactive: [1] | [2] | [4] | [3]

O=[N+]([O-])c1c(Cl)cc(Cl)cc1Cl
inactive: [1] | [4]

C=CC(=O)[O-].C=CC(=O)[O-].[Zn+2]
inactive: [1] | [2] | [4] | [3]

CC(=O)OCC(=O)Nc1cc(C#N)cc(NC(=O)COC(C)=O)c1Cl
inactive: [1] | [4]

CC1COc2c(N3CCN(C)CC3)c(F)cc3c(=O)c(C(=O)O)cn1c23 (stereo unspecified)
inactive: [1] | [2] | [3]

c1ccc(SCCSc2ccccc2)cc1
inactive: [1] | [2] | [4] | [3]

CC(C)C(=O)c1c(C(C)C)nn2ccccc12
inactive: [1] | [2] | [3]

C=CCCCCCCCC
inactive: [1] | [4] | [3]

CC(C)CC(=O)N[C@H](C(=O)N[C@H](C(=O)N[C@@H](CC(C)C)[C@@H](O)CC(=O)N[C@@H](C)C(=O)N[C@@H](CC(C)C)[C@@H](O)CC(=O)O)C(C)C)C(C)C (Isovaleryl-VV[Sta]A[Sta]-OH)
inactive: [1] | [4] | [3]

CC(=O)Nc1ncc([N+](=O)[O-])s1
inactive: [1] | [2] | [4] | [3]

O=C(OC1C[C@@H]2CC3C[C@H](C1)N2CC3=O)c1c[nH]c2ccccc12 (stereo partly specified)
inactive: [1] | [4]

NS(=O)(=O)c1ccc(Cl)c(S(N)(=O)=O)c1
inactive: [1] | [2] | [3]

O=C(CCNNC(=O)c1ccncc1)NCc1ccccc1
inactive: [1] | [2] | [4] | [3]

COC(=O)Nc1nc2ccc(C(=O)c3cccs3)cc2[nH]1
active: [1] 94.3 nM
inactive: [4]

CCCCCCCCCCCCCCCCN(C)C
inactive: [1] | [4] | [3]

O=Cc1ccc(C(=O)O)cc1
inactive: [1] | [4] | [3]

Nc1nc2c(ncn2COCCO)c(=O)[nH]1
inactive: [1] | [2] | [3] | [5] | [6] | [7] | [8] | [9] | [10] | [11] | [12] | [13] | [14] | [15]

Source: PubChem BioAssay (EPA / NIEHS)
